“And” between values parts separate entries of the source, which are not always exact repeats. Equal entries are not always repeated. Screen size: about 16,000 compounds; about 4,000 (25%) were called active. Inconclusive results (about 26%) are left out. The call rests on the fitted dose curve; in most records, active means well fitted curve in the direction sought with a large enough effect; inconclusive means small, poorly fitted or top-dose-only effect, or effect the other way; inactive means no such curve, though single readings can be large or run the other way. Only a sample is shown.
What follows are compounds tested against Cytochrome P450 2C9 (Homo sapiens) (UniProt P11712) (assay: Cytochrome panel assay with activity outcomes). Details: recombinant CYP, pro-luciferin dealkylation, luminescence, p450-cyp2c9; series mostly up to 57.1 µM.
Sequence of Cytochrome P450 2C9 (Homo sapiens) (P11712 whole entry, looked up): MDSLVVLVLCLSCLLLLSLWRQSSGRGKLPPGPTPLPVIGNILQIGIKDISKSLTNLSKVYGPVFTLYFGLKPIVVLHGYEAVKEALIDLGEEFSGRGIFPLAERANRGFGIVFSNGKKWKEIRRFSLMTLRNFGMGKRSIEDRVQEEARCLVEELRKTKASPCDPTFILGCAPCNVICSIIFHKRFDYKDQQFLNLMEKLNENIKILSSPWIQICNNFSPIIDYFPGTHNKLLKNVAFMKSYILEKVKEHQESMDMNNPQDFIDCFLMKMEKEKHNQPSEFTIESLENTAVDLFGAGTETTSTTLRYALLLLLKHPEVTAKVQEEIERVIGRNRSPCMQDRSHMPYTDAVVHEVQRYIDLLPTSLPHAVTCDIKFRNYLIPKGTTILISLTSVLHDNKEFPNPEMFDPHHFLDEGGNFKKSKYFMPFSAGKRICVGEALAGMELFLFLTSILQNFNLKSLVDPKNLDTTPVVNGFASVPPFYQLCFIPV
For `CN1CCN(c2ccnc(-c3ccoc3)n2)CC1`, the activity, negative = inhibition was 4.59% [at 2.29 µM] (inactive).
With `Cc1ccccc1-c1nc(N2CCNCC2)c2ccccc2n1` the activity, negative = inhibition was 0.671% [at 2.29 µM] (inactive).
For `CCOc1ccc(CN(C(=O)c2oc3ccccc3c2C)C2CCS(=O)(=O)C2)cc1` (stereo unspecified), the AC50 was 8.91 µM (active).
For `NCCCCCCNS(=O)(=O)c1cccc2c(Cl)cccc12`, the AC50 was 3.16 µM (active).
`Fc1ccc(-c2ccnc3nc(N4CCOCC4)nn23)cc1` was tested, and the AC50 was “inactive”.
For `N#CC1=C(N)OC2=C(C(=O)CCC2)C12CCC1(CC2)OCCO1`, the AC50 was “inactive”.
In the case of `Cn1nc(C(=O)NC2CCCCC2)c2ccccc2c1=O`, the AC50 is reported as 7.94 µM (active).
`CCCCC(=O)Nc1cc(OCC)c(NC(=O)c2ccccc2[N+](=O)[O-])cc1OCC` was tested, and the AC50 was “inactive”.
In the case of `O=C1C[C@@H](O)[C@@H](O)[C@H]2[C@@H]3C(=O)N(Cc4ccc5c(c4)OCO5)C(=O)[C@@H]3CC[C@H]12`, the activity, negative = inhibition is reported as -7.97% [at 11.4 µM] (inactive) and -24% [at 11.4 µM] (inactive).
`C[C@@H]1Cc2ccccc2N1NC(=O)c1ccc(Cl)c(S(N)=O)c1` (stereo partly specified) was tested, and the AC50 was “inactive”.
`CNc1ncnc2ccc(-c3ccccc3OC)cc12` was tested, and the activity, negative = inhibition was 2.7% [at 2.29 µM] (inactive).
With `Cc1cccc(OCC(=O)N2CCC(N3CCCCCC3)CC2)c1` the AC50 was “inactive”.
`C=CC(=O)NC(NC(=O)C=C)c1ccc(Br)cc1` was tested, and the AC50 was “inactive”.
In the case of `COc1ccc(NC(=O)CSc2nc3ccccc3c(=O)n2CCC(=O)N2CCCCC2)cc1`, the AC50 is reported as 3.98 µM (active).
With `Cc1ccc(S(=O)(=O)NC(CC(C)C)C(=O)Oc2ccc3c4c(c(=O)oc3c2)CCC4)cc1` (stereo unspecified) the AC50 was “inactive”.
In the case of `COC(=O)N1CCC2(CCN(Cc3cc(C(F)(F)F)cc(C(F)(F)F)c3)CC2)CC1`, the AC50 is reported as “inactive”.
For `COc1cc(/C=N\Nc2nc3ccccc3[nH]2)cc(OC)c1OC`, the AC50 was 15.8 µM (active).
With `O=C(O)c1ccccc1C(=O)Nc1ccc(S(=O)(=O)Nc2nccs2)cc1` the AC50 was “inactive”.
`O=C(NCC1CCCO1)/C(=C\c1ccco1)NC(=O)c1ccccc1` (stereo unspecified) was tested, and the AC50 was “inactive”.
For `OC[C@@H]1O[C@@H](N2CCN([C@@H]3O[C@@H](CO)[C@@H](O)[C@H](O)[C@H]3O)CC2)[C@@H](O)[C@H](O)[C@H]1O`, the activity, negative = inhibition was 7.18% [at 11.4 µM] (inactive).
With `C=CCCC(=O)Nc1nc(C)c(-c2csc(Nc3ccc(Cl)cc3)n2)s1` the AC50 was 10 µM (active).
With `Cn1c(-c2ccc3c(c2)OCO3)cc(=O)c2ccccc21` the activity, negative = inhibition was -26.8% [at 25.6 µM] (inactive).
`COc1ccc(-c2ccc(N)[n+](CCCC(=O)O)n2)cc1` was tested, and the AC50 was “inactive”.
In the case of `Cc1ccc(OCC(=O)N/N=C\c2c(C)n(C)c3ccccc23)c([N+](=O)[O-])c1`, the AC50 is reported as “inactive”.
`CO[C@@H]1COC(=O)C/C=C\[C@@H](C)COC(=O)[C@H](COCc2ccccc2)NC(=O)C/C=C\[C@H]1C` was tested, and the activity, negative = inhibition was -9.13% [at 11.4 µM] (inactive).
With `Cc1nc(S(=O)(=O)N2CCOCC2)c(C#N)c(C)c1Cl` the AC50 was “inactive”.
With `CS(=O)(=O)Nc1cccc(-c2ccc3ncnc(NCc4cccnc4)c3c2)c1` the activity, negative = inhibition was -11.8% [at 2.29 µM] (inactive).
In the case of `CC(CCc1ccccc1)NS(=O)(=O)c1ccccc1` (stereo unspecified), the AC50 is reported as 3.98 µM (active).
With `Cc1ccc(OC(=O)c2cccc(C(=O)Oc3ccc(C)cc3)n2)cc1` the AC50 was “inactive”.
With `COCCn1c(=O)cnc2cnc(Oc3cccc(Cl)c3)nc21` the AC50 was 15.8 µM (active).
With `O=S(=O)(c1ccccc1)N1CCC2(CC1)CN(c1ncccn1)C2` the AC50 was “inactive”.
With `C[C@@]12CCC(=O)C=C1CC[C@@H]1[C@@H]2[C@H](O)C[C@]2(C)[C@@H]1CC[C@]2(O)C(=O)CO` the AC50 was “inactive”.
In the case of `CC(C)(C)c1ccc(-c2nnc(SCC(=O)c3ccc4c(c3)OCCO4)o2)cc1`, the AC50 is reported as 3.16 µM (active).
`N#Cc1cccc(NC(=O)N2CCC3(CC2)CCN(C(=O)c2csnn2)CC3)c1` was tested, and the AC50 was “inactive”.
For `Cc1cnc(CNc2ncnc3ccc(-c4ccc5c(c4)OCO5)cc23)cn1`, the activity, negative = inhibition was -11.4% [at 2.29 µM] (inactive).
In the case of `Cc1cc2nc3[nH]c4c(Cl)cc(Cl)cc4c3nc2cc1C`, the activity, negative = inhibition is reported as -11.6% [at 11.4 µM] (inactive).
With `Cc1ccccc1-c1cc(Nc2ccccc2)ncn1` the activity, negative = inhibition was 20.2% [at 2.29 µM] (inactive).
For `COc1ccc(NC(=O)CSc2ccc3c4c(cccc24)C(=O)c2ccccc2-3)cc1`, the AC50 was 0.562 µM (active).
In the case of `CCSc1nc2c(c(=O)[nH]1)C(c1ccccn1)C1=C(CC(C)(C)CC1=O)N2` (stereo unspecified), the AC50 is reported as “inactive”.
In the case of `NCCSc1nc2ccccc2s1`, the AC50 is reported as 1.58 µM (active).
In the case of `CC(=O)Nc1ccc(S(=O)(=O)N2CCC(N(C)CCC(C)C)CC2)cc1`, the AC50 is reported as “inactive”.
With `Cc1noc(C)c1C(=O)N1CCC[C@@]2(CCN(Cc3ccccc3)C2)C1` the AC50 was “inactive”.
For `Cc1ccc(C(=O)Nc2cc(Cl)ccc2OC(=O)c2ccc(C)cc2)cc1`, the AC50 was 14.1 µM (active).
`O=C(NCCCn1ccnc1)c1ccc(Br)c(S(=O)(=O)N2CCOCC2)c1` was tested, and the AC50 was 0.708 µM (active).
In the case of `CO/N=C\c1ccc(C(=O)N2[C@H](c3ccc(C)cc3)[C@@H](C)CC[C@H]2C(=O)OC)cc1`, the AC50 is reported as 2.51 µM (active).
In the case of `COc1ccc(S(=O)(=O)N2CCN(CC(=O)Nc3cc(OC)cc(OC)c3)CC2)cc1`, the AC50 is reported as “inactive”.
With `Cc1cc(NC(=O)COc2ccc(Cl)cc2Cl)n(-c2ccccc2)n1` the AC50 was 2.51 µM (active).
For `O=C1C2C3C=CC(C3)C2C(=O)N1c1ncn[nH]1` (stereo unspecified), the AC50 was “inactive”.
With `Cc1cc(=O)oc2cc(O)c(CN(C)CC(=O)O)cc12` the activity, negative = inhibition was -0.896% [at 11.4 µM] (inactive).
For `C[N+](C)(C)c1ncnc2c1ncn2[C@@H]1CCCCO1`, the activity, negative = inhibition was 8.84% [at 11.4 µM] (inactive).
In the case of `C[C@@H]1C(=O)N(C)C(=O)c2nc[nH]c21`, the AC50 is reported as “inactive”.
In the case of `CCCC1S/C(=N/N=C/c2ccc(OC)cc2)N(Cc2ccc(OC)cc2)C1=O` (stereo unspecified), the AC50 is reported as 15.8 µM (active).
With `COc1ccc(C(F)(F)F)cc1N/C=C\c1nnnn1-c1ccccc1` the AC50 was 4.47 µM (active).
`NC(N)=N[C@H](CCC(=O)O)C(=O)O` was tested, and the AC50 was “inactive”.
For `O=C(NCCOC(=O)c1ccc(C(=O)OCCNC(=O)c2cccnc2)s1)c1cccnc1`, the AC50 was 3.98 µM (active).
With `O=C(O)c1cc(-c2ccc(-c3ccccc3)cc2)nc2cc3ccccc3cc12` the activity, negative = inhibition was -27% [at 11.4 µM] (inactive).
In the case of `COc1ccccc1OCCn1cc(C(=O)c2ccco2)c2ccccc21`, the AC50 is reported as 0.562 µM (active).
With `O=C(NCc1n[nH]c(=S)n1-c1cccc(Cl)c1)c1ccc(S(=O)(=O)N2CCCC2)cc1` the AC50 was 17.8 µM (active).
`O=C(COc1ccccc1Cl)Nc1cc(Cl)ccc1Oc1ccccc1` was tested, and the AC50 was 2.51 µM (active).
With `O=c1c(-c2ccc(F)cc2)nc2cncnc2n1C1CC1` the AC50 was “inactive”.
For `O=C(O)c1cccnc1SCC(=O)N1CCCCCC1`, the AC50 was “inactive”.
`CCCN(C/C=C\I)[C@@H]1CCc2cccc(O)c2C1` was tested, and the AC50 was “inactive”.
For `Cc1nc2c(C(=O)NCCC(C)C)c[nH]n2c(=O)c1Cc1ccccc1F`, the AC50 was 2.82 µM (active).
With `CC(C)CN1CC[C@@]2(CCCN(C(=O)c3csnn3)C2)C1` the AC50 was “inactive”.
`COc1ccccc1N1CCN(CCN2C(=O)CC3(CCCC3)CC2=O)CC1` was tested, and the AC50 was “inactive”.
`Cc1ccc(S(=O)(=O)O[C@H]2C[C@@H](C(C)(C)C)CC[C@@H]2c2ccccc2)cc1` was tested, and the activity, negative = inhibition was 5.88% [at 11.4 µM] (inactive).
`COc1ccc(C(=O)Nc2nc3c(s2)Cc2cc(OC)ccc2-3)cc1` was tested, and the AC50 was 5.62 µM (active).
With `CC(C)CC(C(=O)OCC(=O)Nc1ncc(Cl)cc1Cl)N1C(=O)c2ccccc2C1=O` (stereo unspecified) the AC50 was 7.08 µM (active).
In the case of `O=C(N/N=C/C=C/c1ccc([N+](=O)[O-])cc1)c1cccs1`, the AC50 is reported as “inactive”.
With `O=c1c(-c2ccc(F)cc2)nc2cnc(N3CCOCC3)nc2n1C1CC1` the AC50 was “inactive”.
With `c1cncc(CNc2nc(-c3ccoc3)nc3ccccc23)c1` the activity, negative = inhibition was 0.547% [at 2.29 µM] (inactive).
With `COC(=O)[C@@H]1CC[C@H](C)[C@@H](c2ccc(C)cc2)N1C(=O)c1ccc(/C=N\OC[C@@H](O)[C@H]2O[C@H]3OC(C)(C)O[C@H]3[C@@H]2O)cc1` the AC50 was 2.51 µM (active).
In the case of `CC(=O)Nc1c(C(=O)N2CCOCC2)cnn1-c1ccc(C)c(C)c1`, the AC50 is reported as “inactive”.
For `Nc1ccn([C@@H]2O[C@H](COC(=O)C34CC5CC(CC(C5)C3)C4)[C@@H](O)[C@@H]2O)c(=O)n1`, the activity, negative = inhibition was -0.936% [at 11.4 µM] (inactive).
With `Cc1noc(C)c1-c1nc(N(C)C)c2ccccc2n1` the activity, negative = inhibition was 27.2% [at 2.29 µM] (inactive).
For `CCOC(=O)N/N=C1/C[C@@H](O)[C@@H](O)[C@@H]2[C@@H]3C(=O)N([C@@H](C)c4ccccc4)C(=O)[C@H]3CC[C@@H]12`, the activity, negative = inhibition was 20.5% [at 11.4 µM] (inactive).
With `CSc1nc2ccccc2cc1/C=C(\C#N)c1ccccc1` the AC50 was 3.98 µM (active).
`O=S(=O)(c1ccccc1)N1CCC2(CC1)CN(C(c1ccccc1)c1ccccc1)C2` was tested, and the AC50 was 1 µM (active).
For `O=C(c1ccncc1)N1CCC2(CCCN(C(c3ccccc3)c3ccccc3)C2)CC1`, the AC50 was 5.01 µM (active).
For `CCn1cc(C(=O)NCC(=O)OC)c2cc(OC)c(OC)cc2c1=O`, the AC50 was “inactive”.
With `Cc1cccc(N2CCN(CC(=O)Nc3ccc(-n4cnnn4)cc3)CC2)c1C` the AC50 was “inactive”.

From PubChem BioAssay AID1851 (National Center for Advancing Translational Sciences (NCATS), 2009)
On the % scale 0 is the no-effect control and ±100 the full control effect.
